Reference: PubChem BioAssay (NCATS)
Results filed as inconclusive are left out. Calls of active or inactive are those of the source. The call rests on the fitted dose curve; in most records, active means well fitted inhibition curve with a large enough effect; inconclusive means small, poorly fitted or top-dose-only effect; inactive means flat fitted curve, though single readings scatter.

Columns and labels:
[1] = molecular target: Glutathione peroxidase 1 (Homo sapiens) (UniProt P07203); assay: Primary qHTS Assay for Inhibitors of Recombinant Selenoprotein Glutathione Peroxidase 1 (GPX1) (AID 1845191); details: recombinant GPX1, GR-coupled NADPH fluorescence, 15 min; series mostly up to 48.8 µM; further: nearly all actives have a fitted effect of over 65% in size
Glutathione peroxidase 1 (Homo sapiens), sequence (P07203 whole entry, looked up): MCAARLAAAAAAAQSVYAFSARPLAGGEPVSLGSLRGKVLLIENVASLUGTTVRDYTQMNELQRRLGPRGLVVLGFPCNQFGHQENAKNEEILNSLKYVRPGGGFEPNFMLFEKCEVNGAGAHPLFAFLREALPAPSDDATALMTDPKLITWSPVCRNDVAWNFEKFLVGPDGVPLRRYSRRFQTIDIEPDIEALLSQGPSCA
Outline: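 10 nM GPX1 + cpd, 30 min RT; start w/ 1 mM GSH, 0.5 mM cumene hydroperoxide, 0.5 mM NADPH, 100 nM GR, 0.01% BSA; buffer 50 mM Tris-HCl pH 7.5, 2 mM EDTA, 150 mM NaCl; Fl 340/450, 0 & 15 min.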

[2] = molecular target: Phospholipid hydroperoxide glutathione peroxidase GPX4 (Homo sapiens) (UniProt P36969); assay: Primary qHTS Assay for Inhibitors of Recombinant Selenoprotein Glutathione Peroxidase 4 (GPX4) (AID 1845192); details: recombinant GPX4, GR-coupled NADPH fluorescence, 15 min; series mostly up to 50 µM; further: nearly all actives have a fitted effect of over 65% in size; on activity change, negative = inhibition: on the % scale 0 is the no-effect control and ±100 the full control effect
Phospholipid hydroperoxide glutathione peroxidase GPX4 (Homo sapiens), sequence (P36969 whole entry, looked up): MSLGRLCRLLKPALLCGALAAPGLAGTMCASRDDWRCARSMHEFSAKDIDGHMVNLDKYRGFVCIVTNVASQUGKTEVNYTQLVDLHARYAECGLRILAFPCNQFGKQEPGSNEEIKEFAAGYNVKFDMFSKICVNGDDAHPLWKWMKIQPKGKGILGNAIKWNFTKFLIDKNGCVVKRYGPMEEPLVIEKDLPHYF
Outline: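 NADPH consumption, followed by fluorescence at 340/450 nm between 0 and 15 min, reports GPX4 activity via coupled glutathione reductase (100 nM). Enzyme 200 nM was pre-exposed to compound 30 min; 0.5 mM cumene hydroperoxide and 1 mM GSH served as substrates.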

[3] = molecular target: Luciferin 4-monooxygenase (Photinus pyralis) (UniProt P08659); assay: Primary firefly luciferase (FLuc) qHTS assay for identification of artifact compounds. (AID 1845220); details: purified firefly luciferase, luminescence, 5 min; series mostly up to 54.1 µM; further: nearly all actives have a fitted effect of over 60% in size;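 on activity change, negative = inhibition: plate controls were DMSO vehicle for no effect and no enzyme for full effect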
Outline: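 FLuc 10 nM; luciferin 10 uM; ATP 10 uM; Tris-acetate pH 7.6, Mg-acetate 10 mM; 15 min RT preincubation; 5 min reaction; luminescence.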

COC1=CC(=O)O[C@@H](CCc2ccccc2)[C@@H]1O
inactive: Potency [1] | Potency [2] | Potency [3]

C[C@@H]1O[C@@H](OC[C@H]2O[C@@H](OCC3CCC4CC3C4(C)C)[C@H](O)[C@@H](O)[C@@H]2O)[C@H](O)[C@H](O)[C@H]1O (stereo partly drawn)
inactive: Potency [1] | Potency [2] | Potency [3]

CC1CC(=O)C2=C(O1)OC1(C)CCC3C(C)(C)C=CC(=O)C3(C)C1C2 (stereo not drawn)
inactive: Potency [1] | Potency [2] | Potency [3]

C[C@@H](Nc1cc(NS(=O)(=O)N2CCC2)nc(SCc2cccc(F)c2F)n1)[C@@H](O)CO
inactive: Potency [1] | Potency [2] | Potency [3]

CCCCCCc1cccc(NC(=O)[C@H](N)CCP(=O)(O)O)c1
inactive: Potency [1] | Potency [2] | activity change, negative = inhibition [3] 2.4% [at 11.6 µM]

C=C1CCC2C(C)(C)C(O)CCC2(C)C1CCC(C)CCOC(=O)CCC(=O)O (stereo not drawn)
inactive: Potency [1] | Potency [2] | Potency [3]

CC1(C)CCCC2(C)C1C(O)C=C(CO)C2(O)C(=O)O (stereo not drawn)
inactive: Potency [1] | Potency [2] | Potency [3]

c1ccc(C(OC2CCN(CCCc3nn[nH]n3)CC2)c2ccccc2)cc1
inactive: Potency [1] | Potency [2] | Potency [3]

CC(=O)N1c2ccccc2C2(O)CC3C(=O)NC(CC(C)C)C(=O)N3C12 (stereo not drawn)
inactive: Potency [1] | Potency [2] | Potency [3]

CCOC(=O)[C@H](CCc1ccccc1)CC1(C(=O)N[C@H]2CCc3ccccc3N(CC(=O)O)C2=O)CCCC1
inactive: Potency [1] | Potency [2] | Potency [3]

CC(C)c1cc2c(c(O)c1O[C@@H]1O[C@H](CO)[C@@H](O)[C@H](O)[C@H]1O)CC1(O)CCC(O)C(C)(C)C1CC2 (stereo partly drawn)
inactive: Potency [1] | Potency [2] | Potency [3]
